The campaign covered roughly 1,900 compounds. About 50 (3%) showed an effect of 50% or more. The list comes from a sample in which strong results are over-represented; it also holds similar structures and randomly drawn compounds.

Sequence of p38/MK2 protein–protein interaction (VF-p38α / GST-MK2) (Q16539 2-360 limits assumed): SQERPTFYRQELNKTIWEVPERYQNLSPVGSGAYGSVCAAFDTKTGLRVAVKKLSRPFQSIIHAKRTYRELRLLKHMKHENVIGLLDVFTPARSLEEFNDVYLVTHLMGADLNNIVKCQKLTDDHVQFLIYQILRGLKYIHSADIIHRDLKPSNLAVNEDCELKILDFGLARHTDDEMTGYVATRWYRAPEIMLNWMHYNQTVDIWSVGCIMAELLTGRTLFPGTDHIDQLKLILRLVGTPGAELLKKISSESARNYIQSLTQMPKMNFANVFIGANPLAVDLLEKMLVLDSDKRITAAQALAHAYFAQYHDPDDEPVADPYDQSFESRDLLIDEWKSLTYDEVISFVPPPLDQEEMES

The test has as its target p38/MK2 protein–protein interaction (VF-p38α / GST-MK2) (Homo sapiens, UniProt Q16539). The test can be described thus: primary screen, percent of control activity; higher = less effect of the substance. Set-up: species or system HEK293T cell lysate transfected with VF-p38α and GST-MK2; unclear (methods say 'quintuplet replicates'). Here is the method:
The TR-FRET assay was conducted in a 1536-well plate (Corning, catalog no. 3724) with HEK293T cell lysate transfected with VF-p38α and GST-MK2. Cell-lysate concentration was optimized with a titration experiment. Anti-Flag-Tb and anti-GST-d2 antibodies (Revvity, catalog no. 61FGBTLB) were used to couple p38α and MK2, respectively. A multiple-drop Combi dispenser (Thermo Scientific) combined reaction mixtures in quintuplet replicates. The TR-FRET signals were measured using a BMG Labtech PHERAstar FSX plate reader and normalized to the percent of DMSO control.
Regarding `O.O=c1c(O)c(-c2ccc(O)cc2O)oc2cc(O)cc(O)c12`, the Pct of control was 27%.
In the case of `CCCC[N+]1(C)C2CC(OC(=O)C(CO)c3ccccc3)CC1C1OC12.[Br-]` (stereo not drawn) it was 96.8%.
The same measure for `CC1=CC(=O)NS(=O)(=O)O1.[K]`: 95.6%.
Take `Cc1coc2c1C(=O)C(=O)c1c-2ccc2c1CCCC2(C)C`: the Pct of control is reported as 79.4%.
In the case of `CC1(C)CCC(C)(C)c2cc(NC(=O)c3ccc(C(=O)O)cc3)ccc21` it was 92.2%; in that of `Cc1ccc(Sc2cncc3sc(C(N)=O)cc23)cc1`, 96.8%.
With `O=C1c2cccc(O)c2C(=O)c2c(O)cc(CO)cc21`, the Pct of control is reported as 33.9%.
On to `O=C(/C=C/C=C/c1ccc2c(c1)OCO2)N1CCCCC1`, for which the Pct of control was determined as 82.5%.
Turning to `Cc1nn(-c2ccccc2)c(C)c1C=NN1CCN(Cc2ccccc2)CC1`, the Pct of control is 85.5%.
As to `CC1CCc2c(N3CCC(O)CC3)c(F)cc3c(=O)c(C(=O)O)cn1c23` (stereo not drawn), the Pct of control turned out to be 90.3%.
For `C=CC(=O)Nc1cccc(Sc2nc(Nc3ccc(N4CCN(C)CC4)cc3)ncc2Cl)c1`, the Pct of control was 91.7%.
The same measure for `COc1cc2c(cc1-c1c(C)noc1C)ncc1[nH]c(=O)n(C(C)c3ccccn3)c12` (stereo not drawn): 53.6%; for `CS(=O)(=O)c1cccc(CNc2nc(Nc3ccc4c(c3)CCC(=O)N4)ncc2C(F)(F)F)c1`: 34%.
In turn, `Cc1cc(O)c2c(c1)C(=O)c1cccc(O)c1C2=O` yielded a Pct of control of 94%.
In the case of `COc1ccc(C2CC(=O)c3c(O)cc(O)cc3O2)cc1O` (stereo not drawn), the Pct of control amounted to 90.9%.
`CCCC(NC(=O)C(C#N)=Cc1cccc(Br)n1)c1ccccc1` (stereo not drawn): the Pct of control is recorded as 20.3%.
In the case of `O=c1cc(-c2cccc3c2Sc2ccccc2S3)oc(N2CCOCC2)c1` it was 88.7%; in that of `CS(=O)(=O)O.CS(=O)(=O)O.Cc1ccc(C(=O)Nc2ccc(CN3CCN(C)CC3)c(C(F)(F)F)c2)cc1C#Cc1cnc2[nH]ncc2c1`, 73.8%.
`CCOC(=O)c1ccc(C#Cc2ccc3c(c2)C(C)(C)CCS3)nc1` registered a Pct of control of 106%.
The compound `NS(=O)(=O)C#Cc1ccccc1` displayed a Pct of control of 97.5%.
The same measure for `CCOc1cc(N)c(Cl)cc1C(=O)NCC1CN(Cc2ccc(F)cc2)CCO1.O=C(O)CC(O)(CC(=O)O)C(=O)O` (stereo not drawn): 96.8%; for `OCc1c[nH]c2ccccc12`: 76.2%; for `O=C(CCCCCCC(=O)Nc1ccccc1)NO`: 102%.
For `Cl.Cn1c(CCCC(=O)O)nc2cc(N(CCCl)CCCl)ccc21`, the Pct of control is 99.1%.
Consider `CC1=NN(c2ccc(C(=O)O)cc2)C(=O)C1=Cc1ccc(-c2cc(C)c(C)cc2[N+](=O)[O-])o1`, for which the Pct of control was found to be 18%.
Turning to `O=C1c2c(O)cc(O)cc2O[C@H](c2cc(O)c(O)c(O)c2)[C@H]1O`, the Pct of control is 71.3%.
Compound `Cc1cccc(C(C)c2cnc[nH]2)c1C.Cl` (stereo not drawn) [S3060] gave a Pct of control of 91.6%.
In the case of `CC(=O)Nc1ccc(C(=O)Nc2ccccc2N)cc1` it was 96.8%; in that of `CC(C)(C)NC[C@H](O)COc1nsnc1N1CCOCC1.O=C(O)C=CC(=O)O`, 94.2%.
In turn, `CCCC1OC2CC3C4CCC5=CC(=O)C=CC5(C)C4C(O)CC3(C)C2(C(=O)CO)O1` (stereo not drawn) gave a Pct of control of 101%.
Regarding `O=C(O)C=CC(=O)O.c1ccc2nc(N3CCNCC3)ccc2c1`, the Pct of control amounted to 98.6%.
In the case of `Nc1ccccc1NC(=O)c1ccc(CNC(=O)OCc2cccnc2)cc1` it was 96.2%.
As for `C=C1C(=O)[C@]23[C@H](O)[C@H]1CC[C@H]2[C@@]12CO[C@]3(O)[C@@H](O)[C@@H]1C(C)(C)CC[C@@H]2O`, the Pct of control was determined as 42.8%.
Consider `COc1ccccc1S(=O)(=O)Nc1ccc2c(c1)CN(C)C(=O)N2`, for which the Pct of control came to 117%.
In turn, `CCC1OC(=O)C(C)C(OC2CC(C)(OC)C(O)C(C)O2)C(C)C(OC2OC(C)CC(N(C)C)C2O)C(C)(O)CC(C)C(=NOCOCCOC)C(C)C(O)C1(C)O` (stereo not drawn) had a Pct of control of 103%.
The same measure for `CCCCCCCCCCCCCCCC(=O)OCC(O)C1OC(=O)C(O)=C1O` (stereo not drawn): 33.2%; for `CC[C@@H]([C@H](C)O)n1ncn(-c2ccc(N3CCN(c4ccc(OC[C@@H]5CO[C@@](Cn6cncn6)(c6ccc(F)cc6F)C5)cc4)CC3)cc2)c1=O`: 97%; for `CO/N=C(\C(=O)N[C@@H]1C(=O)N2C(C(=O)O)=C(CSC(=O)c3ccco3)CS[C@H]12)c1csc(N)n1.Cl`: 115%.
The same measure for `C[C@@H]1[C@H](O)[C@@H](C)/C=C/C=C/C=C/C=C/C=C/C=C/C=C/[C@H](O[C@@H]2O[C@H](C)[C@@H](O)[C@H](N)[C@@H]2O)C[C@@H]2O[C@](O)(C[C@@H](O)C[C@@H](O)[C@H](O)CC[C@@H](O)C[C@@H](O)CC(=O)O[C@H]1C)C[C@H](O)[C@H]2C(=O)O`: 48.7%; for `CC(C)Oc1ccc(-c2cnc3c(-c4ccnc5ccccc45)cnn3c2)cc1`: 89.1%; for `CS(=O)(=O)c1ccc(-c2cnc(N)c(C(=O)Nc3ccccc3)n2)cc1`: 101%.
In turn, `C[C@@H]1C/C=C/C=C/C=C/C=C/[C@H](O[C@@H]2O[C@H](C)[C@@H](O)[C@H](N)[C@@H]2O)C[C@@H]2O[C@](O)(C[C@@H](O)C[C@H]3O[C@@H]3/C=C/C(=O)O1)C[C@H](O)[C@H]2C(=O)O` gave a Pct of control of 97.8%.
`Cc1cccc(C#Cc2ccccc2)n1`: the Pct of control is 29.7%.
On to `Cc1ccc(CNc2ncnc3ccc(-c4ccc(CO)o4)cc23)o1`, for which the Pct of control was 69.2%.
The same measure for `Cn1cc(-c2ccc3ncc(Cc4ccc5ncccc5c4)n3n2)cn1`: 93.2%; for `CC1C=CC=CCCC=CC=CC=CC=CC(OC2OC(C)C(O)C(N)C2O)CC2OC(O)(CC(O)C(O)CCC(O)CC(O)CC(O)CC(=O)OC(C)C(C)C1O)CC(O)C2C(=O)O` (stereo not drawn): 94.3%; for `O=c1c2ccccc2nc2n1CCc1c-2[nH]c2ccccc12`: 100%.
In the case of `CN(C)CCOC(C)(c1ccccc1)c1ccccn1.O=C(O)CCC(=O)O` (stereo not drawn) it was 101%; in that of `COC(=O)C1=CO[C@@H](O[C@@H]2O[C@H](CO)[C@@H](O)[C@H](O)[C@H]2O)[C@@H]2C(CO)=CC[C@H]12`, 90.4%.
Compound `CCN(C(=O)c1c(O)c2c(Cl)cccc2n(C)c1=O)c1ccccc1` had a Pct of control of 88.3%.
In the case of `CC(NC(=O)C(C#N)=Cc1cccc(Br)n1)c1ccccc1` (stereo not drawn) it was 24.1%; in that of `Br.Cc1ccc(C(=O)Cn2c3c(sc2=N)CCCC3)cc1`, 96.8%.
For `CN1CCN(C2CCN(C(=O)Nc3cc(Oc4ccc(NC(=O)C5(C(=O)Nc6ccc(F)cc6)CC5)c(F)c4)ccn3)CC2)CC1`, the Pct of control is on record as 46.1%.
The same measure for `CN(c1ncccc1CNc1nc(Nc2ccc3c(c2)CC(=O)N3)ncc1C(F)(F)F)S(C)(=O)=O`: 106%; for `O=C1O[C@H]([C@@H](O)CO)C(O)=C1O`: 100%.
In the case of `CC12CCC3c4ccc(O)cc4CCC3C1CCC2=O` (stereo not drawn) it was 88.5%; in that of `O=C1c2c(O)ccc(O)c2C(=O)c2c(NCCNCCO)ccc(NCCNCCO)c21`, 45.7%.
The compound `Cc1cc2c(C(=O)NC[C@H](C)c3ccccc3)c(O)c(O)cc2c(O)c1-c1c(C)cc2c(C(=O)NC[C@H](C)c3ccccc3)c(O)c(O)cc2c1O` returned a Pct of control of 36.8%.
For the compound `CN(C)CCCN1c2ccccc2Sc2ccc(C(F)(F)F)cc21.Cl`, the Pct of control is 95.7%.
In the case of `COC(=O)Nc1nc2ccc(C(=O)c3cccs3)cc2[nH]1` it was 97.5%.
In the case of `CNCc1ccc(C)c(NC(=O)c2ccc(Nc3nc(-c4ccccc4)c4ccccc4n3)cc2)c1` it was 120%; in that of `O=C(O)CCC1CCC(c2cc(F)ccc2F)(S(=O)(=O)c2ccc(Cl)cc2)CC1` (stereo not drawn), 85.6%.
`O=c1c(O)c(-c2ccc(O)c(O)c2)oc2cc(O)cc(O)c12`: the Pct of control amounted to 68%.
In the case of `CC(C)CCN1c2nc(Nc3cc(F)c(O)c(F)c3)ncc2N(C)C(=O)C1C` (stereo not drawn) it was 86.7%; in that of `COc1cc(C(C)=O)ccc1O`, 90.4%.
The same measure for `O=C(CCCCCCC(=O)Nc1ccc([C@H]2O[C@@H](CSc3nc(-c4ccccc4)c(-c4ccccc4)o3)C[C@@H](c3ccc(CO)cc3)O2)cc1)NO`: 20.4%.
In the case of `O=C(NNc1ccccc1)c1ccncc1` it was 97.3%; in that of `NC(=O)N1c2ccccc2C=Cc2ccccc21`, 93.5%; in that of `S=c1nc[nH]c2nc[nH]c12`, 126%.
Regarding `O=C1CC(=O)c2c(Cl)c(Cl)c(Cl)c(Cl)c21`, the Pct of control was determined as 32.6%.
The same measure for `O=c1c(O)c(-c2ccc(O)cc2)oc2cc(O)cc(O)c12`: 75.1%; for `CN1CCC(OC(c2ccccc2)c2ccccc2)CC1.Cl`: 89.1%.
The same measure for `CC(C)(C)CC(C)(C)c1ccc(O)c(Cc2ccc(Cl)cc2Cl)c1`: 88.3%; for `CC(=O)O.Cc1cc2c(C(C)C)c(O)c(O)c(C=O)c2c(O)c1-c1c(C)cc2c(C(C)C)c(O)c(O)c(C=O)c2c1O` [S2303]: 26.8%; for `CC(=O)O.Cc1cc2c(C(C)C)c(O)c(O)c(C=O)c2c(O)c1-c1c(C)cc2c(C(C)C)c(O)c(O)c(C=O)c2c1O` [S2812]: 29.9%.
